Data published in ChEMBL document CHEMBL3988442, “University of Dundee, Small-Polar-MMV Screening Library” (2021).
For some assays here: Results with a measured potency or affinity are listed apart.

Tests used:
Set-up in all cases: scale not given: direction of the effect not stated beside the values
[1] = target: Protein translocase subunit SecA (Escherichia coli (strain K12)) (UniProt P10408); experiment: Assay to Identify E. coli SecA ATPase Inhibitors; assay type: functional; conditions: 30 µM
[2] = target: T1, Ubiquitin-activating enzyme e1, putative (Leishmania donovani (strain BPK282A1)) (UniProt E9BSI1); experiment: Leishmania donovani Ubiquitin Activating Enzyme (LdE1); assay type: functional; conditions: 30 µM
T1 sequence (whole entry): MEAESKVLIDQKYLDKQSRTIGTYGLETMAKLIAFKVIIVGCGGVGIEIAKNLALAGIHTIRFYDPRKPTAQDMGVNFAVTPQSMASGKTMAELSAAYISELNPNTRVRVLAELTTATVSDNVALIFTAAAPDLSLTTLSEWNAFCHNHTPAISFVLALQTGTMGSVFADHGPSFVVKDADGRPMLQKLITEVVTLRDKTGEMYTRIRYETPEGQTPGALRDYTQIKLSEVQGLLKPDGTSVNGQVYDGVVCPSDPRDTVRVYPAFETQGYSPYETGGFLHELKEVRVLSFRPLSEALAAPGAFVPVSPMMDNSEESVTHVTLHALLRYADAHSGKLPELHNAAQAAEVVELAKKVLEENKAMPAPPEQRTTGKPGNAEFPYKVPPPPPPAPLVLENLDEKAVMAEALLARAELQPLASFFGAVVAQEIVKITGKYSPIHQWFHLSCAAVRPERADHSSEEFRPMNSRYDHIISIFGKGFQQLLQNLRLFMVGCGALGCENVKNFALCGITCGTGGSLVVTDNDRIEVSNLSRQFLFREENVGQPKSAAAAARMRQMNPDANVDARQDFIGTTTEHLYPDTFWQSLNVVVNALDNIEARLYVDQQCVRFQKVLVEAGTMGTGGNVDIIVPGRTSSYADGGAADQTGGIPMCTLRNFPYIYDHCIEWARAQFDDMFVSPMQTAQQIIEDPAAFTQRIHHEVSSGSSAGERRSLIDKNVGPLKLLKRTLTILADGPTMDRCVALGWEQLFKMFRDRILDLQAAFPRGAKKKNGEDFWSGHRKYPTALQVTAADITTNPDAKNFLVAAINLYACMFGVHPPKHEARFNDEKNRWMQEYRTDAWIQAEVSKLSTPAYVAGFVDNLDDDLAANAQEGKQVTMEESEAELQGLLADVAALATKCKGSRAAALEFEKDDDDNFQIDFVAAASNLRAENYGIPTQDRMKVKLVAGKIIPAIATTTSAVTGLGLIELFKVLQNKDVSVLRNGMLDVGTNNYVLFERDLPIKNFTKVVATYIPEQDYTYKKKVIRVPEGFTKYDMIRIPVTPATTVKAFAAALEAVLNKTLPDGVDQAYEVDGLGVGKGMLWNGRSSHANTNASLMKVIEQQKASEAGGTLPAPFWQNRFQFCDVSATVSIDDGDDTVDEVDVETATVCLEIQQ

[3] = target: AMP-activated protein kinase, AMPK (Homo sapiens) (UniProt P54646+O43741+P54619+Q9UGJ0+Q9Y478+Q13131+Q9UGI9); experiment: AMP-dependent Kinase enzyme assay. An in vitro enzyme assay that detects ADP turnover that is directly proportional to AMPK activity. This uses naive AMPK that is activated during the assay with MK-8722; assay type: functional; conditions: 30 µM
[4] = target: Sialic acid-binding Ig-like lectin 9 (Homo sapiens) (UniProt Q9Y336); experiment: Hs-Siglec9 ALPHAscreen SOP 20170721; conditions: 10 µM
Trypanosoma cruzi = experiment: Trypanosoma cruzi phosphomannomutase and mannose-1-phosphate guanylyltransferase assay; assay type: functional; conditions: 10 µM
[5] = target: T2, Arginase-2, mitochondrial (Homo sapiens) (UniProt P78540); experiment: in vitro enzyme assay to detect the production of urea directly proportional to the activity of Arginase II; assay type: functional; conditions: 33.3 µM; also: in the data most compounds retested in dose-response had high values
T2 sequence (whole entry): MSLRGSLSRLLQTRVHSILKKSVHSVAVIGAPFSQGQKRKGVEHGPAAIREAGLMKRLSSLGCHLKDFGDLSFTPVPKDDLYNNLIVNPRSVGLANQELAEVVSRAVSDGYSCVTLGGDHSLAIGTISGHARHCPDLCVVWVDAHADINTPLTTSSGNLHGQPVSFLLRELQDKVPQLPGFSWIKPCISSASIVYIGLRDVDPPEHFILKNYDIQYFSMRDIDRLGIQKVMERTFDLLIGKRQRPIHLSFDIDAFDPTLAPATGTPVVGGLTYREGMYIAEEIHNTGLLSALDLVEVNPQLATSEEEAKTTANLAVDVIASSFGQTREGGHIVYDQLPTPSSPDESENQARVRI

[6] = target: T3, Proteasome subunit beta (Trypanosoma cruzi) (UniProt O96673); experiment: Trypanosoma cruzi proteasome chymotrypsin-like activity (TcProtChymo) assay.; also: in the data most compounds retested in dose-response had high values; assay type: functional; conditions: 9.37 µM
T3 sequence (whole entry): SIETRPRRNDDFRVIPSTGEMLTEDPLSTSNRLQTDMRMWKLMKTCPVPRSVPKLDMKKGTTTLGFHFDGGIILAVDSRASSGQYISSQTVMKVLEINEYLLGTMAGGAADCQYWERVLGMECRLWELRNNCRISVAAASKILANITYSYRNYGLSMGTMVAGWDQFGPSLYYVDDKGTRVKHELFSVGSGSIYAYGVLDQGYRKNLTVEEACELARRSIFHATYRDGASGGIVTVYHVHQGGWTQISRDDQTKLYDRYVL

Homo sapiens = species on record: Homo sapiens; experiment: To identify inhibition of the IFN signalling (Jak-Stat) pathway via expression of an eGFP reporter gene under the control of an IFN-stimulated response element (ISRE) containing MxA promoter.; assay type: functional; conditions: 30 µM
[7] = target: T4, Tyrosyl-tRNA synthetase, putative (Trypanosoma cruzi (strain CL Brener)) (UniProt Q4DSP6); experiment: Trypanosoma cruzi tyrosyl tRNA synthetase (TcYRS) _High Tyrosine SOP; assay type: functional; conditions: 30 µM; also: in the data most compounds retested in dose-response had high values
T4 sequence (whole entry): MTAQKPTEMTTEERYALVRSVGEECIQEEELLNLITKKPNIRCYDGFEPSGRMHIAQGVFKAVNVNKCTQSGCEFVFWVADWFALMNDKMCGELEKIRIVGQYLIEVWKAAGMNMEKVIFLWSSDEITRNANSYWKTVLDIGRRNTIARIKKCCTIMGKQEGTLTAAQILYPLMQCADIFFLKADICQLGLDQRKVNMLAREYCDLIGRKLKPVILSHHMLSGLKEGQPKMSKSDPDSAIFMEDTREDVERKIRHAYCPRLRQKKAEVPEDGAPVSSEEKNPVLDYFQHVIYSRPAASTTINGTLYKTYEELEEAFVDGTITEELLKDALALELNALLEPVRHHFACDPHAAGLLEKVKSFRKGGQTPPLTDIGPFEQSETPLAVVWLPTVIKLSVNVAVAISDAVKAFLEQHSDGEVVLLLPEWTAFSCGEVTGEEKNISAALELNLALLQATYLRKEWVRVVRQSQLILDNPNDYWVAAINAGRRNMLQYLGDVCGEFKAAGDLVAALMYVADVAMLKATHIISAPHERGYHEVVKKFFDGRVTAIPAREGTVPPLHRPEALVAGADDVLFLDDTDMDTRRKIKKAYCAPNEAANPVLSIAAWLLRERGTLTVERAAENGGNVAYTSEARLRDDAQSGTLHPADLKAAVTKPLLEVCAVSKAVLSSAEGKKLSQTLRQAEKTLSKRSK

[8] = target: T4, Tyrosyl-tRNA synthetase, putative (Trypanosoma cruzi (strain CL Brener)); experiment: Trypanosoma cruzi tyrosyl tRNA synthetase (TcYRS) SOP; assay type: functional; conditions: 30 µM
[9] = target: Chromo domain-containing protein 1 (Saccharomyces cerevisiae (strain ATCC 204508 / S288c) (Baker's yeast)) (UniProt P32657); experiment: ScCHD-1 Enzyme Inhibition Assay; assay type: functional; conditions: 30 µM; also: in the data most compounds retested in dose-response had high values
Chromo domain-containing protein 1 (Saccharomyces cerevisiae (strain ATCC 204508 / S288c) (Baker's yeast)), sequence (P32657 whole entry, the tested form may be a part): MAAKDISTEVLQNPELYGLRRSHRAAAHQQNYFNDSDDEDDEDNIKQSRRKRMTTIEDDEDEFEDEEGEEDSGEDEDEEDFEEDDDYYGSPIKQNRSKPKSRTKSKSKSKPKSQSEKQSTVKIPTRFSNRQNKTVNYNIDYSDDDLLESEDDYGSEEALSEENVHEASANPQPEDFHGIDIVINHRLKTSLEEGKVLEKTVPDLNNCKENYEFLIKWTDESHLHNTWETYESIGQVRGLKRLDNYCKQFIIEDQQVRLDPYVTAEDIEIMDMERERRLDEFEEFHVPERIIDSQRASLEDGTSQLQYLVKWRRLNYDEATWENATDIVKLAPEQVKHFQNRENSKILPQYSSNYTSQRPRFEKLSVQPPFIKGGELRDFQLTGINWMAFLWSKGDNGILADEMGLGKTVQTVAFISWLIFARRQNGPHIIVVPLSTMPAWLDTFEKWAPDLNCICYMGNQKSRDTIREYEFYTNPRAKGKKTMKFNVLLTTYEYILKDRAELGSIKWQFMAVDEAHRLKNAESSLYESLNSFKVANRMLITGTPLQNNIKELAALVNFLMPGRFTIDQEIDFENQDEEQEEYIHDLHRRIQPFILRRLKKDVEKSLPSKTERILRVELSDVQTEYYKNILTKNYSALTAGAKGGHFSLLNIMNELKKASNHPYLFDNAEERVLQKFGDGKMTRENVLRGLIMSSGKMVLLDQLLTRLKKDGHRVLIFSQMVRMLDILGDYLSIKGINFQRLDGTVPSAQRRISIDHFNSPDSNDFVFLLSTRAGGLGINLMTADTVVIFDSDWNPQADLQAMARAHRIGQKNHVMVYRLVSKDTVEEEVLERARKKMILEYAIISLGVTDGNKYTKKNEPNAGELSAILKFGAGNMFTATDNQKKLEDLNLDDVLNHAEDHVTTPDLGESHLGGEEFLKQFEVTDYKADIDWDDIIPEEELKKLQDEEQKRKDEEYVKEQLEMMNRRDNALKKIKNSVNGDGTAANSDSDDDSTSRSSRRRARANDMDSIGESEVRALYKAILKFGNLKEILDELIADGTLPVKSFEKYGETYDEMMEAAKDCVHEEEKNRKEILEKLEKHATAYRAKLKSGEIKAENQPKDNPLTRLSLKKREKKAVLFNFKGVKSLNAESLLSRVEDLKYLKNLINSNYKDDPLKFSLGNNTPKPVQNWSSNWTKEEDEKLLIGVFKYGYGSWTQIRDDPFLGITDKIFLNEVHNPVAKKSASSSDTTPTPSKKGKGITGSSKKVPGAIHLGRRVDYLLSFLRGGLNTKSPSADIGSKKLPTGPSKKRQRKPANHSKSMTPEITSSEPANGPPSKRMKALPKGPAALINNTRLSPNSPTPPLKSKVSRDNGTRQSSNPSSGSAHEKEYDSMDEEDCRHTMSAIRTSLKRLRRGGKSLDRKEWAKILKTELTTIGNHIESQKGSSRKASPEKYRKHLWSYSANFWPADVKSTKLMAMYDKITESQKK

Sialic acid-binding Ig-like lectin 9 (Homo sapiens), sequence (Q9Y336 whole entry): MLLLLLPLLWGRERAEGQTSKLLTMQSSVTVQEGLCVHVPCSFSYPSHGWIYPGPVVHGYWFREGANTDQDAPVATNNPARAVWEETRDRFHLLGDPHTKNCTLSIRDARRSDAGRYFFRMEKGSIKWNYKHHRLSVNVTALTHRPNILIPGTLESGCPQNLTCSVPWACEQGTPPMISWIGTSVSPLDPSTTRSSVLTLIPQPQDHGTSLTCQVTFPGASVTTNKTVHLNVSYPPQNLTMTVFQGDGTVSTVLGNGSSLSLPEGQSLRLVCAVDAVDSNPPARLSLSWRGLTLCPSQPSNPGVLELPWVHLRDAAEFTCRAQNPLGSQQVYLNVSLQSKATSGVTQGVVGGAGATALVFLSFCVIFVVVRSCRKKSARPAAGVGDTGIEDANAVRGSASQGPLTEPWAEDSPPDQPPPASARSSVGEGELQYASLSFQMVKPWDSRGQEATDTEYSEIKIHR
Protein translocase subunit SecA (Escherichia coli (strain K12)), sequence (P10408 whole entry): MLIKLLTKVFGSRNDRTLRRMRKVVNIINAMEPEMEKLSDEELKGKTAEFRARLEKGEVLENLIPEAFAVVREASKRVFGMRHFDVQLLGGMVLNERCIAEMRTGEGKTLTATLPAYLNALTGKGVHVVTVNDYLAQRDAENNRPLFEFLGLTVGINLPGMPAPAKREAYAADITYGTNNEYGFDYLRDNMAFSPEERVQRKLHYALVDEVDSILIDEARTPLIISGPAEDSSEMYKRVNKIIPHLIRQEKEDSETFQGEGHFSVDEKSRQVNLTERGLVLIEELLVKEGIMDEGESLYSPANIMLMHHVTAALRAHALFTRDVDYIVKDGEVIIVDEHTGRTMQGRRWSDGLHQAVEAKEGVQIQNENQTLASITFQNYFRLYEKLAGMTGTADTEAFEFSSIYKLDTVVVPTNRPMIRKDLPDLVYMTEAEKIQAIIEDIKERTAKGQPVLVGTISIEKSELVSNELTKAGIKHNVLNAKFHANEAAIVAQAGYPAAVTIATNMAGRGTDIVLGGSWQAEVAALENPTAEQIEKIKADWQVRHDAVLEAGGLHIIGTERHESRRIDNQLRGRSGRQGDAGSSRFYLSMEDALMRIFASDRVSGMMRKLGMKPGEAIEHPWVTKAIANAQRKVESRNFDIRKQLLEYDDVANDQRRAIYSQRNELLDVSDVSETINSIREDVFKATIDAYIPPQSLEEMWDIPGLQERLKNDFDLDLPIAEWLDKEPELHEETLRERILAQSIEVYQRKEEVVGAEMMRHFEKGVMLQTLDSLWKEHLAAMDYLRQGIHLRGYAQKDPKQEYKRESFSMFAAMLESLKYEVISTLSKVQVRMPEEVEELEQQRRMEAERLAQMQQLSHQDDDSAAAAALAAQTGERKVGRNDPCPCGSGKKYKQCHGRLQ

Compound | Percent Effect [1] | Percent Effect [2] | Percent Effect [3] | Percent Effect [4] | Percent Effect (Trypanosoma cruzi) | Percent Effect [5] | Percent Effect [6] | Percent Effect (Homo sapiens) | Percent Effect [7] | Percent Effect [8] | Percent Effect [9]
Cc1ccc(N2CCCN(C(=O)c3cc(Cl)c[nH]3)CC2)nn1 | -3.96% | -5.48% | 4.73% | 4.6% | -3.17% | 3.59% | 9.33% | 2.32% | 12.5% | 23.5% | -1.25%
Cc1cn(-c2ccccc2)nc1NS(=O)(=O)c1cccc(C(=O)O)c1 | -4.24% | 0% | 9.15% | -6.49% | -9.01% | 5% | 14.4% | 10.4% | -5.38% | -5% | -7.14%
CCc1ccc(-n2c(=O)[nH]c3nc(N4CCSCC4)ncc3c2=O)cc1 | -2.14% | 21.1% | 0.234% | -5.88% | 1.85% | 5.92% | 15.8% | -2.32% | 0% | 5.2% | 45.8%
NC(=O)c1ccc(OCC(=O)N2CCCC(n3cccn3)C2)cc1 (configuration not stated) | -3.58% | 15.6% | 6.85% | 2.82% | -2.06% | 1.9% | 7.2% | 1.54% | 7.62% | 14.1% | -7.55%
CC(C)Nc1nc2c(cc1C(=O)NCC1CC1)CCNCC2 | -1.6% | 10.7% | 6.52% | 7.51% | -2.9% | -29.2% | 8.55% | -6.96% | 7.29% | 5% | -10.3%
CCC(CC)C(CNC(=O)Nc1ccc(C)cc1)N1CCOCC1 (configuration not stated) | -3.76% | 22.8% | -8.69% | -4.59% | 4.63% | -0.76% | 3.52% | 5.24% | -25.1% | 21.5% | -8.39%
CCOc1ncccc1CNC(=O)N1CCCC1c1ccncc1 (configuration not stated) | -1.89% | 5.33% | -2.16% | 2.11% | -7.3% | 4.17% | 8.37% | 12.2% | 4.92% | 13.6% | -7.62%
CCSCCC(=O)Nc1ncn(CC(=O)NCc2ccccc2)n1 | -4.92% | 16% | -4.62% | 16.7% | 8.86% | 3.65% | 25.1% | 5.59% | 12.6% | 28.4% | -2.42%
Cc1noc(C)c1CNC(=O)c1ccc(NC2CC2)nc1 | -5.61% | 5.26% | -12.2% | 12.7% | 7.94% | -2.52% | -0.0846% | 3.38% | 7.39% | 25.9% | -5.7%
O=C1CCCc2cc(-c3csc(CCN4CCOC4=O)n3)ccc2N1 | -5.49% | 20.8% | 0.804% | 11.1% | 4.12% | 2.85% | 18.1% | 36.1% | 8.74% | 26.8% | -9.88%
COCCN1CCC(CNC(=O)C2(c3cc(C)cc(C)c3)CCC2)C1 (configuration not stated) | -8.07% | 0% | -6.3% | -4.59% | -1.77% | 2.88% | -4.82% | -6.37% | 2.46% | 1.24% | 2.35%
N#Cc1ccccc1CN1C[C@@H]2CC[C@H](C1)N(Cc1cscn1)C2=O | -1.93% | 5.41% | -3.34% | 8.56% | -2.9% | -1.91% | 9.14% | -7.44% | 3.7% | -14.6% | -3.95%
O=C(COc1cccc2c1CCC2=O)NCCSc1ccccc1 | -1.44% | 5.26% | 7.61% | -2.93% | -2.63% | 10.7% | 8.92% | 20.8% | -2.13% | 7.79% | -5.02%
O=C(NCC1OCCc2cn(CC3CC3)nc21)c1ccsc1 (configuration not stated) | -5.87% | 18.2% | 2.23% | -1.55% | 3.65% | 1.94% | 12.2% | 8.57% | 2.12% | 14.1% | -7.27%
O=C1[C@@H]2CCN(Cc3ccoc3)C[C@@H]2OCCN1Cc1cccnc1 | -4.73% | 13.3% | 6.25% | 5.81% | -2.76% | -0.699% | 11.4% | -11.6% | 4.25% | 1.28% | 1.76%
CN(C)[C@@H]1CCN(c2ncccn2)[C@H]1Cc1ccncc1 | -4.35% | 2.6% | -0.281% | 0.217% | 5.01% | 1.38% | 2.5% | -12.2% | 1.07% | 3.7% | -1.65%
CN(C(=O)Cn1nc(-c2ccc(F)cc2)oc1=O)C1CCS(=O)(=O)C1 (configuration not stated) | 0.314% | 20.8% | -6.94% | 6.92% | 0.291% | 0% | 19.3% | 13.6% | 2.1% | 10.3% | -6.7%
COCC1c2c(cnn2CC2CCOCC2)CCN1Cc1ccoc1 (configuration not stated) | -3.48% | 8.11% | 4.63% | 0.649% | 1.76% | 4.17% | 16% | -5.7% | 10.9% | 11% | -3.93%
CC(C(=O)NCc1ccc(N2CCNC(=O)C2)cc1)n1cncn1 (configuration not stated) | -6.76% | 26% | -36.6% | 17.6% | 8.24% | 1.42% | 5.57% | 14.6% | 5.83% | 21.9% | -12.2%
COc1ccccc1CC1CCCN(CCC#N)C1 (configuration not stated) | -3.04% | 5.2% | -0.847% | 2.02% | 3.82% | 4.42% | -6.39% | 8.44% | 2.86% | 11.8% | -9.24%
CC(NC(=O)c1ccc2c(c1)OCC(=O)N2)c1ccccc1F (configuration not stated) | -5.46% | 18.4% | 22% | 2% | 1.03% | -0.719% | 9.39% | -9.89% | 10.3% | 18.5% | -4.32%
Cn1cc(CN2CCCn3cnc(COCC4CC4)c3C2)cn1 | -4.51% | 8% | -1.37% | 1.51% | 6.95% | -55.7% | 7.69% | -4.29% | 4.17% | 15% | -7.64%
